In PubChem BioAssay:
Calls of active or inactive are those of the source.

Assays:
[1] = tested on: Plasmodium falciparum Sir2 (PF13_0152, Sir2A); experiment: pfSir2 binders on small-molecule microarrays, primary screen, biochemical, small-molecule microarray, 635 nm fluorescence (AID 1098); settings: small-molecule microarray binding, fluorescence 635 nm; higher = more signal;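 note: score merges spot fluorescence intensity with its signal-to-noise ratio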
[2] = small-molecule microarray binders of probe aDKK1, primary screen, biochemical, biotinylated probe, 635/667 nm fluorescence (AID 1099); settings: higher = more signal;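 note: score merges 667nm spot fluorescence with signal to noise across triplicate slides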
[3] = small-molecule microarray binders of probe aCHRDL2, primary screen, biochemical, biotinylated probe, 635/667 nm fluorescence (AID 1100); settings: higher = more signal
[4] = splicing luciferase reporter signal modulators, primary screen, spliceosome inhibition project, cell-based, HEK293, splice +/- reporter (AID 1101); settings: luminescence, 24 h, higher = more signal, called active from +8 up or from −8 down;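 note: HEK293 cells carrying a splicing-competent luciferase reporter gene; test concentration not given here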
[5] = target: Fibroblast growth factor 10 (Homo sapiens) (UniProt O15520); experiment: FGF10 binders on small-molecule microarrays, primary screen, biochemical, small-molecule microarray, 635 nm fluorescence (AID 1102); settings: FGF10 binding, fluorescence 635 nm, higher = more signal
Chain of Fibroblast growth factor 10 (Homo sapiens) (O15520 whole entry, looked up): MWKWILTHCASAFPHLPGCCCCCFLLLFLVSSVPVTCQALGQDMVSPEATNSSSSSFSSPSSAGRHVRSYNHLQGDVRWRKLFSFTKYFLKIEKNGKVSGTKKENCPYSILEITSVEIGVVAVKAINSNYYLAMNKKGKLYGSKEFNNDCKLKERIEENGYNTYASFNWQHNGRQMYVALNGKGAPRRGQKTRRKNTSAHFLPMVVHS

[6] = tested on: glycogen synthase kinase-3 (GSK3A per assay name; protocol says GSK3B); experiment: GSK3 binders on small-molecule microarrays, primary screen, biochemical, small-molecule microarray, 635 nm fluorescence, GSK3A (AID 1103); settings: small-molecule microarray binding, fluorescence 635 nm; higher = more signal; note: the record names both GSK3A and GSK3B
[7] = target: Epidermal growth factor receptor (Homo sapiens) (UniProt P00533); experiment: EGFR binders on small-molecule microarrays, primary screen, biochemical, small-molecule microarray, 635 nm fluorescence (AID 1104); settings: EGFR binding, higher = more signal;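 note: score merges 667 nm emission intensity with spot signal to noise over triplicate slides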
Chain of Epidermal growth factor receptor (Homo sapiens) (P00533 whole entry, looked up): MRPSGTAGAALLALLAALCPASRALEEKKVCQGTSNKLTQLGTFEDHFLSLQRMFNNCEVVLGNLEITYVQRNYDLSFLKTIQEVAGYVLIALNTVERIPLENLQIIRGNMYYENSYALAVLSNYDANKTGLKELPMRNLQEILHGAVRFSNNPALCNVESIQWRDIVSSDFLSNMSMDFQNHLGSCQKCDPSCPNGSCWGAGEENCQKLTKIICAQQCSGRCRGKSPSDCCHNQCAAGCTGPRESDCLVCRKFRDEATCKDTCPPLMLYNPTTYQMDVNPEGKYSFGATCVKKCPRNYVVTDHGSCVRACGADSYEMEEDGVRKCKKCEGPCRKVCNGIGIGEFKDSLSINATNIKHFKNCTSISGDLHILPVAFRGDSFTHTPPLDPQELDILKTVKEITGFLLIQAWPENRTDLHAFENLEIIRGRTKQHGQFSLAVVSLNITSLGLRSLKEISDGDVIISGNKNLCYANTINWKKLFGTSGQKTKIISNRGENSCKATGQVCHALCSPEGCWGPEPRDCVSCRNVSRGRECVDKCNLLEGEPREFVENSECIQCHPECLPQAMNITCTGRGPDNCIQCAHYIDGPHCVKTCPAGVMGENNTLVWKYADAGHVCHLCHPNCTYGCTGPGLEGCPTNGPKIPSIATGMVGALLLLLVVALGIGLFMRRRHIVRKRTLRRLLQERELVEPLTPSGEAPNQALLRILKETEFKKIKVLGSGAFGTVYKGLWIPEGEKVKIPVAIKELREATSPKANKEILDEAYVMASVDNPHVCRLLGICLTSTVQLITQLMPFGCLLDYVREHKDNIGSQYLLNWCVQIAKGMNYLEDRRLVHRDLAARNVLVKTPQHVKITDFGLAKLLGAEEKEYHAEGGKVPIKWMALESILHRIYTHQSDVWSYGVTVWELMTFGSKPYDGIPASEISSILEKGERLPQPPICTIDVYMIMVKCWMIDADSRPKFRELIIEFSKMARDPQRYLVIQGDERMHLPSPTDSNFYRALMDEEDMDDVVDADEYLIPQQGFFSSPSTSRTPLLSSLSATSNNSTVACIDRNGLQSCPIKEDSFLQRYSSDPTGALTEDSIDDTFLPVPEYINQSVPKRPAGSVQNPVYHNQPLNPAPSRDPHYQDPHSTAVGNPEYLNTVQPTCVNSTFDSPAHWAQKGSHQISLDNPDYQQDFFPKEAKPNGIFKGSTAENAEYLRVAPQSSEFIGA

[8] = target: Follistatin-related protein 3 (Homo sapiens) (UniProt O95633); experiment: FSTL3 binders on small-molecule microarrays, primary screen, biochemical, small-molecule microarray, 635 nm fluorescence (AID 1105); settings: FSTL3 binding, higher = more signal;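 note: score merges emission near 667 nm and signal to noise per printed spot across three slides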
Chain of Follistatin-related protein 3 (Homo sapiens) (O95633 whole entry, looked up): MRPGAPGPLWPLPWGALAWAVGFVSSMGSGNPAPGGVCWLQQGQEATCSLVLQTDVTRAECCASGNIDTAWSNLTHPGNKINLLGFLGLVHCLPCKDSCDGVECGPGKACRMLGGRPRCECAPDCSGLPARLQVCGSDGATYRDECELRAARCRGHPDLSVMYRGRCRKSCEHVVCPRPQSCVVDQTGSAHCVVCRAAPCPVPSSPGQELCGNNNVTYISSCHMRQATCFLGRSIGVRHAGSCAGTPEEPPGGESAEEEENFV

[9] = target: Dickkopf-related protein 1 (Homo sapiens) (UniProt O94907); experiment: DKK1 binders on small-molecule microarrays, primary screen, biochemical, small-molecule microarray, 635 nm fluorescence scan (AID 1106); settings: DKK1 binding, higher = more signal;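 note: score merges emission near 667 nm with signal to noise over three replicate slides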
Chain of Dickkopf-related protein 1 (Homo sapiens) (O94907 whole entry, looked up): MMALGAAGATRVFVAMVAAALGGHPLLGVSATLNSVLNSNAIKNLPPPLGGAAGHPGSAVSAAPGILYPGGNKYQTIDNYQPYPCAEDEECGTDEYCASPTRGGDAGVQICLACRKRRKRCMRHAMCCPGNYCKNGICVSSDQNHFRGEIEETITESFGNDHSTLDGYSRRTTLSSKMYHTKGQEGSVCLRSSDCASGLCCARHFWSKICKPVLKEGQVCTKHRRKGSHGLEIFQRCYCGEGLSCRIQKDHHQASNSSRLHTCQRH

[10] = tested on: Inhibin beta A chain (activin A); experiment: INHBA (activin A) binders on microarrays, primary screen, biochemical, small-molecule microarray, 635 nm fluorescence scan (AID 1107); settings: small-molecule microarray binding, higher = more signal;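 note: mouse activin A protein probed at 4.33 µg/mL on printed slides; score merges bound-protein fluorescence near 667 nm with spot signal-to-noise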
[11] = tested on: Human papillomavirus type 1a protein E7 (residues 44-93); experiment: HPV1a E7 fragment binders on microarrays, primary screen, biochemical, small-molecule microarray, residues 44-93, 635 nm fluorescence (AID 1108); settings: small-molecule microarray binding, fluorescence 635 nm; higher = more signal;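 note: E7 fragment applied at 1 µg/mL in TBST for 1 h at 4 C; score combines spot fluorescence with its signal to noise ratio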
[12] = modulators of HCV replicon luciferase signal, primary screen, HCV replication inhibitor project, Huh7 cells, luciferase reporter (AID 1109); settings: 48 h, higher = more signal;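 note: huh7 hepatoma cells harbouring a luciferase neomycin HCV replicon reporter; luciferase luminescence as measure of HCV replicon replication; test concentration not given here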
[13] = target: Left-right determination factor 2 (Homo sapiens) (UniProt O00292); experiment: LEFTY2 binders on small-molecule microarrays, primary screen, biochemical, small-molecule microarray, 635 nm fluorescence scan (AID 1110); settings: LEFTY2 binding, higher = more signal
Chain of Left-right determination factor 2 (Homo sapiens) (O00292 whole entry, looked up): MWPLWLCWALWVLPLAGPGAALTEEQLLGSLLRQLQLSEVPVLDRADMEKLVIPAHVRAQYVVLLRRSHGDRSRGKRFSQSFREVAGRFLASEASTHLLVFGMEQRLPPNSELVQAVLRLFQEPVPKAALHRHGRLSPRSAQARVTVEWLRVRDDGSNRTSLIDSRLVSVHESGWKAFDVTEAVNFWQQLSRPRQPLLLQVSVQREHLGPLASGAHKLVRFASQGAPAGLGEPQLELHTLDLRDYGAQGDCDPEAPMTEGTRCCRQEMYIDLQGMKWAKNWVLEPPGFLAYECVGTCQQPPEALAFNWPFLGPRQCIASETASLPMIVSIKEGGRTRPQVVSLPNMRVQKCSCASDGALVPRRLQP

[14] = target: Calmodulin-1 (Homo sapiens) (UniProt P0DP23); experiment: CALM1 binders on microarrays, EGTA buffer, profiling panel, biochemical, small-molecule microarray, Cy5-labelled CALM1 (AID 1111); settings: Cy5-CALM1 binding fluorescence, higher = more signal;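 note: labelled calmodulin applied in Tris saline Tween buffer holding calcium plus EGTA and DTT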
[15] = target: Calmodulin-1 (Homo sapiens) (UniProt P0DP23); experiment: calcium-bound CALM1 binders on microarrays, profiling panel, artefact control for SMM control-protein annotation, biochemical, small-molecule microarray, Cy5-labelled CALM1, plus calcium (AID 1112); settings: Cy5-CALM1 binding fluorescence, higher = more signal;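 note: score merges spot fluorescence with signal to noise from triplicate slides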
[16] = small-molecule microarray binders of probe aWnt5a, primary screen, biochemical, biotinylated probe, 635/667 nm fluorescence (AID 1113); settings: higher = more signal;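 note: score merges 667 nm fluorescence intensity with signal-to-noise per printed feature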
[17] = small-molecule microarray binders of probe aShh, primary screen, biochemical, biotinylated probe, 635/667 nm fluorescence (AID 1114); settings: higher = more signal;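 note: probe is biotin-labelled aShh protein from a stem cell growth factor screen; measures binding of labelled protein to compounds printed on the slide; score merges feature fluorescence at 667 nm with signal-to-noise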
[18] = small-molecule microarray binders of probe aNog, primary screen, biochemical, biotinylated probe, 635/667 nm fluorescence (AID 1115); settings: higher = more signal;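 note: probe is biotinylated aNog protein used at 0.15 µg/mL for 1 h at 4 C; z-score combines 667 nm fluorescence of each spot with its signal to noise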
[19] = target: Torsin-1A-interacting protein 1 (Homo sapiens) (UniProt Q5JTV8); experiment: LAP1 binders from COS7 cell lysate, primary screen, small-molecule microarray, 635/667 nm fluorescence (AID 1116); settings: COS7-hLAP1 lysate binding, 635 nm fluorescence, higher = more signal
Chain of Torsin-1A-interacting protein 1 (Homo sapiens) (Q5JTV8 whole entry, looked up): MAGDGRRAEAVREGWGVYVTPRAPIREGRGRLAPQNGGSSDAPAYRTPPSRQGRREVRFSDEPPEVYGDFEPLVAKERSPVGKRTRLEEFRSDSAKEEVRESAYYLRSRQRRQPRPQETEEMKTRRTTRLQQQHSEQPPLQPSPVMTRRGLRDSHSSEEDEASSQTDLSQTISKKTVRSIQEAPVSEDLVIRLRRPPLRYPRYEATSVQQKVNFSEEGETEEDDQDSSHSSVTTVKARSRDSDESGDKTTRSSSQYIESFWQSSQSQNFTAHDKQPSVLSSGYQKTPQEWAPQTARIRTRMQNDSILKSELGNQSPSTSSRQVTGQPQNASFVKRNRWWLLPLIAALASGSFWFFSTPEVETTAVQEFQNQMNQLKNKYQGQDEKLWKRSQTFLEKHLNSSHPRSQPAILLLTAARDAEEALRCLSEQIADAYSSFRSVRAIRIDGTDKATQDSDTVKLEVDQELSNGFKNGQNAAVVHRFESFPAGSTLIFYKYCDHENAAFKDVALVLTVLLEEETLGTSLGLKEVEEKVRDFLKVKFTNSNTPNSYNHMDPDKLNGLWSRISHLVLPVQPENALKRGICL

[20] = target: Alpha-bungarotoxin (Bungarus multicinctus) (UniProt P60615); experiment: alpha-bungarotoxin binders on microarray, profiling panel, artefact control for SMM control protein annotation, biochemical, small-molecule microarray, Alexa647 label, 635/667 nm fluorescence (AID 1117); settings: alpha-BTX-A647 binding fluorescence, higher = more signal
Chain of Alpha-bungarotoxin (Bungarus multicinctus) (P60615 whole entry, looked up): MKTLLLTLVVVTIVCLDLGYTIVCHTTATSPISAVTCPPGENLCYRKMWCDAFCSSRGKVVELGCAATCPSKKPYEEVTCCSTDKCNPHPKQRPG

| SMILES | composite z-score [1] | composite z-score [2] | composite z-score [3] | z-score [4] | composite z-score [5] | composite z-score [6] | composite z-score [7] | composite z-score [8] | composite z-score [9] | composite z-score [10] | composite z-score [11] | z-score [12] | composite z-score [13] | composite z-score [14] | composite z-score [15] | composite z-score [16] | composite z-score [17] | composite z-score [18] | composite z-score [19] | composite z-score [20] |
| --- | --- | --- | --- | --- | --- | --- | --- | --- | --- | --- | --- | --- | --- | --- | --- | --- | --- | --- | --- | --- |
| C=C(C(=O)CC[C@@H](OC(C)=O)c1ccccc1OCCO)C(C)C | 0.967 | -0.416 | -0.0909 | -1.41 (inactive) | 1.14 | -0.465 | -0.847 | -0.406 | 0.108 | 0.959 | -0.512 | -3.88 | -0.325 | -0.942 | -1.21 | -0.202 | -0.153 | -0.0783 | 0.495 | -0.175 |
| CO[C@H]1O[C@H](CO)[C@@H](OC(=O)Nc2ccccc2)[C@H](OC(=O)Nc2ccccc2-c2ccccc2)[C@H]1OC(=O)Nc1ccccc1-c1ccccc1 | 1.79 | 0.834 | 0.91 | -2.83 (inactive) | 0.626 | 1.31 | -0.165 | 0.824 | 0.482 | 0.0315 | 1.36 | -3.9 | 0.152 | 2.18 | 0.438 | -0.0735 | 0.366 | 0.767 | 2.08 | 2.54 |
| COC(=O)C1=CC(c2ccc(CO)cc2)=CC(c2cccs2)N(C)C=C1C(=O)OC (stereo not given) | 1.52 | 0.772 | 1.13 | -1.77 (inactive) | -0.0489 | -0.57 | -0.407 | 0.409 | -0.813 | 1.46 | -0.526 | -0.176 | -0.76 | 1.36 | 0.774 | -0.096 | 0.138 | 0.603 | 0.107 | 0.765 |
| C=C(C(=O)CC[C@H](OC(C)=O)c1ccc(CO)o1)C(C)C | 1.73 | -0.272 | -0.476 | -1.4 (inactive) | 0.0843 | 0.626 | -0.986 | -0.144 | 0.24 | 0.0011 | -0.559 | -1.52 | -0.586 | -0.579 | -0.758 | -0.096 | 0.0048 | -0.309 | 1.15 | -0.292 |
| O=C1N(CCS(=O)(=O)c2ccccc2)Cc2ccccc2[C@@H]2OC(c3ccc(OCCCO)cc3)=N[C@]12Cc1ccccc1 | 1.61 | 1.22 | 1.14 | -0.127 (inactive) | 1.37 | 1.33 | 0.267 | 1.33 | 0.797 | 0.49 | 0.427 | -1.4 | 0.533 | 1.88 | 0.189 | 0.0614 | 0.191 | 0.998 | 1.16 | 2.73 |
| CC(C)C[C@@H]1NC(=O)[C@@]23C(=O)N[C@@H](Cc4ccccc4)C2[C@H](C)[C@@]2(C)O[C@H]2C3/C=C/CC/C=C/CNC(=O)[C@@H](C)NC1=O (stereo not given in full) | 0.624 | -0.246 | -0.722 | -0.585 (inactive) | 1.39 | 0.374 | 0.732 | 1.07 | 0.81 | 1.29 | -0.211 | 0.42 | 0.575 | -0.643 | -1.39 | -0.154 | -0.229 | 0.117 | -0.152 | -0.195 |
| CCCCCN1CC=CC23O[C@@H]4/C=C\CCC(C)OC(=O)C4[C@H]2C(=O)N(CCCO)[C@@H]3C1=O (stereo not given in full) | 0.936 | -0.212 | 0.183 | -0.246 (inactive) | -0.753 | -0.723 | -1.36 | -1.24 | -0.543 | 0.797 | -0.93 | -0.333 | -1.15 | -1.35 | 0.0216 | -0.194 | -0.2 | -0.0511 | 1.99 | 2.69 |
| C/C=C/[C@@H](CCn1cc(CCO[Si](C(C)C)(C(C)C)C(C)C)nn1)[Si](C)(C)c1ccc(OC)cc1 | -0.82 | -0.941 | -0.34 | -2.83 (inactive) | -1.03 | -0.918 | -2.01 | -1.72 | -1.03 | 1.01 | -0.77 | -0.918 | -0.426 | -2.98 | -2.87 | -0.182 | -0.323 | -0.866 | -0.24 | -1.25 |
| CC(CO)N1C(=O)[C@@H]2C3C(=O)OCCC/C=C\[C@H]3OC23C=CCN(Cc2ccccc2)C(=O)[C@@H]13 (stereo not given in full) | 0.608 | -0.206 | 0.0202 | -0.992 (inactive) | -0.559 | -0.236 | -0.794 | -0.639 | -0.386 | 1.21 | -0.412 | -0.159 | -0.784 | -0.182 | -0.292 | -0.176 | -0.0769 | -0.036 | -0.307 | -1.53 |
| C=CCN1C(=O)[C@@]2(O[C@@H](CCn3cc(CCO)nn3)[C@H]([Si](C)(C)c3ccc(OC)cc3)[C@H]2C)c2cc(N3C(=O)c4cccc5cccc3c45)ccc21 | 0.579 | 0.13 | -0.224 | -3.34 (inactive) | 0.466 | 0.308 | 0.234 | 0.688 | 0.315 | 0.58 | 0.51 | -5.22 | -0.165 | 1.37 | 0.258 | 0.0733 | -0.138 | 0.473 | 0.482 | 1.6 |
| CO[C@H]1O[C@H](CO)[C@@H](OC(=O)Nc2ccccc2)[C@H](OC(=O)Nc2ccc3c(c2)OCO3)[C@H]1OC(=O)Nc1ccc2c(c1)OCO2 | 1.59 | 0.666 | 0.757 | -0.618 (inactive) | 0.729 | 0.741 | -0.242 | 0.292 | 0.0894 | 0.798 | 0.538 | -1.04 | 0.452 | 1.65 | -0.617 | 0.0973 | 0.0898 | 1.19 | 1.51 | 0.485 |
